Results filed as inconclusive are left out. Activity calls are given as the source filed them. Unless noted, calls come from the whole dose curve; as a rule, active = well fitted curve in the direction sought with a large enough effect in the repeat runs; inconclusive = weak or mixed curves; inactive = no such curve, though single readings can be large; an effect the other way counts as inactive or inconclusive.
What was measured:
[1] = qHTS assay to identify small molecule antagonists of the sonic hedgehog signaling (Shh) pathway (AID 1259369; calls by dose curve; note: nearly all actives have a fitted effect of over 45% in size)
Summary of the method: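 3T3Gli1-Luc, conditioned-medium-stimulated, 24hr cpd, 37C/5% CO2; Gli1-driven firefly Luc luminescence after 30min RT with luciferase reagent. Cells plated 4hr before cpd.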

[2] = biological target: Estrogen receptor beta (Homo sapiens) (UniProt Q92731); test: qHTS assay to identify small molecule agonists of the estrogen receptor beta (ER-beta) signaling pathway (AID 1259377; active = well fitted activation curve with a large enough effect in the signal ratio in the repeat runs, not every such curve was filed as active; the % refers to the signal ratio)
Estrogen receptor beta (Homo sapiens), sequence (Q92731 whole entry, looked up): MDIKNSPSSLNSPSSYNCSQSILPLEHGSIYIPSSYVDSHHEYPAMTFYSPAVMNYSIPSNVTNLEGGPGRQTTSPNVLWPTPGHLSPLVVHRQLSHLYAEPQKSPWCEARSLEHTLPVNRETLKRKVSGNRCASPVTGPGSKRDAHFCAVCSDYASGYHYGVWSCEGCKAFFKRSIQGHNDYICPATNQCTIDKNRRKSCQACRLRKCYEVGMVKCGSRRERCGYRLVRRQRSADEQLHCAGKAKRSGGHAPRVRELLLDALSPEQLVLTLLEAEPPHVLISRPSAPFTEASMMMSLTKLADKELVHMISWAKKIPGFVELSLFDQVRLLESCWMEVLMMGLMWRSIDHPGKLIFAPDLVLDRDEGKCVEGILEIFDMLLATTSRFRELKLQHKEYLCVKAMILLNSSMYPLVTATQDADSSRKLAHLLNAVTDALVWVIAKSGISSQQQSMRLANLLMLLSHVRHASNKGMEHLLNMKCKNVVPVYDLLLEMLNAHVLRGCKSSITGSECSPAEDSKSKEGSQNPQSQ
Summary of the method: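 HEK293T ER-beta-UAS-bla; 2% charcoal-stripped FBS; cells pre-incubated 6 hr, compound 16 hr, 37C/5% CO2; LiveBLAzer B/G FRET substrate 2 h RT; fluorescence intensity read.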

[3] = biological target: Estrogen receptor beta (Homo sapiens) (UniProt Q92731); test: qHTS assay to identify small molecule antagonists of the estrogen receptor beta (ER-beta) signaling pathway (AID 1259378; active = well fitted inhibition curve with a large enough effect in the signal ratio in the repeat runs, not every such curve was filed as active; the % refers to the signal ratio)
Summary of the method: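 Antagonist mode: compounds added to beta-lactamase reporter HEK293T ER-beta-UAS cells stimulated with E2 (1nM final), 16 hr at 37C. LiveBLAzer B/G FRET substrate, 2 hours room temperature, fluorescence read-out.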

[4] = qHTS assay to identify small molecule agonists of the androgen receptor (AR) signaling pathway in the presence of an antagonist - cell viability counter screen (AID 1259379);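 note: MDA-kb2 human breast cancer cells carrying an MMTV luciferase reporter; series mostly up to about 92 µM; nearly all actives have a fitted effect of over 25% in size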
Summary of the method: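 Cells: MDA-kb2 (MMTV-luc, AR and GR elements), 3,000/well, 5 hr settle. Added: nilutamide 3.0uM final, then compounds (15 conc.). Incubation: 16 hr, 37C, no CO2. Read-out: CellTiter-Fluor, 1 hr, fluorescence.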

[5] = qHTS assay to identify small molecule agonists of the estrogen receptor beta (ER-beta) signaling pathway - cell viability counter screen (AID 1259380); note: nearly all actives have a fitted effect of over 30% in size
Summary of the method: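 HEK293T ER-beta-UAS-bla; 2% CS-FBS; 6 hr pre-plate, 16 hr cpd at 37C/5% CO2; LiveBLAzer read first, then CellTiter-Glo 30 min RT, luminescence.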

[6] = biological target: Androgen receptor (Homo sapiens) (UniProt P10275); test: qHTS assay to identify small molecule agonists of the androgen receptor (AR) signaling pathway in the presence of an antagonist (AID 1259381; calls by dose curve; note: nearly all actives have a fitted effect of over 15% in size)
Androgen receptor (Homo sapiens), sequence (P10275 whole entry, looked up): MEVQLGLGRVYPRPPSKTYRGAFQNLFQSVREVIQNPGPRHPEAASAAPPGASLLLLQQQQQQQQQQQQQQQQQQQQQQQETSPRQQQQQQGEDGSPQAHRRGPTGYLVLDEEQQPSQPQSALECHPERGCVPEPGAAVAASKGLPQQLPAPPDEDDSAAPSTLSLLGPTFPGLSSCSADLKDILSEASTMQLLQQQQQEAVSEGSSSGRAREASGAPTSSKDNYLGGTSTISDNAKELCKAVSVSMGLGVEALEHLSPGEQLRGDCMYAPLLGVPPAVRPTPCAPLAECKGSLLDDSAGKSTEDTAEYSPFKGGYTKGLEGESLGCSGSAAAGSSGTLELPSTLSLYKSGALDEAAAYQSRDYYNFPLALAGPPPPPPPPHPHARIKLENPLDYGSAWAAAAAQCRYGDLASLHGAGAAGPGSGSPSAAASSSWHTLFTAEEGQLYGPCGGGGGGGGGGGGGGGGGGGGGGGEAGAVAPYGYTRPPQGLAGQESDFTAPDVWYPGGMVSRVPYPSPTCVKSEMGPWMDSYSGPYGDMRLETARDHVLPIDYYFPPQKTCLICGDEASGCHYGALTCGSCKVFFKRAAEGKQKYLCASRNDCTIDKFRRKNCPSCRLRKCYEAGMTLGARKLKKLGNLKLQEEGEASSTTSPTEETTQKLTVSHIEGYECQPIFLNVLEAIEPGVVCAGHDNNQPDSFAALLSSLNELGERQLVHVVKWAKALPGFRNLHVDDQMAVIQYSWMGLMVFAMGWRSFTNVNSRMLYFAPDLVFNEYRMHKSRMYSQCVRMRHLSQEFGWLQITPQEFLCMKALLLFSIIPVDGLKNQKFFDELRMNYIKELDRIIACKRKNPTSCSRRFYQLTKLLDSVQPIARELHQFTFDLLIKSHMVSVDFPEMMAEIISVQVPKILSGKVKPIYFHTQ
Summary of the method: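 MDA-kb2 cells, 3,000/well, rested 5hr at 37C/0% CO2 → nilutamide 3.0uM final or buffer → compounds, 15 conc. → 16hr at 37C → ONE-Glo, 30min RT → luminescence.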

[7] = qHTS assay to identify small molecule antagonists of the estrogen receptor beta (ER-beta) signaling pathway - cell viability counter screen (AID 1259382);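 note: HEK293T cells carrying ER-beta-UAS-bla reporter stimulated with estradiol; series mostly up to about 92 µM; nearly all actives have a fitted effect of over 55% in size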
Summary of the method: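 Cells: ER-beta-UAS-bla HEK293T, 2,000/well, 2% CS-FBS, 6 hr settle. Cpd + E2 (1nM final), 16 hr, 37C/5% CO2. Bla FRET substrate 2 hr RT, then CellTiter-Glo 30 min RT, luminescence.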

[8] = qHTS assay to identify small molecule agonists of the estrogen receptor alpha (ER-alpha) signaling pathway in the presence of an antagonist - cell viability counter screen (AID 1259386);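 note: series mostly up to about 92 µM; cells exposed to compounds for 22 h at 37 °C before the viability read; nearly all actives have a fitted effect of over 30% in size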
Summary of the method: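 VM7Luc4E2, stripped-serum pre-culture 5 d; 24hr plating; +ICI-182,780 10.0nM final; cpds 15 conc, 22hr, 37C/5% CO2; CellTiter-Fluor added at 21hr, fluorescence 1hr later.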

[9] = biological target: Progesterone receptor (Homo sapiens) (UniProt P06401); test: qHTS assay to identify small molecule agonists of the progesterone receptor (PR) signaling pathway (AID 1346784; calls by dose curve; note: nearly all actives have a fitted effect of over 30% in size)
Progesterone receptor (Homo sapiens), sequence (P06401 whole entry, looked up): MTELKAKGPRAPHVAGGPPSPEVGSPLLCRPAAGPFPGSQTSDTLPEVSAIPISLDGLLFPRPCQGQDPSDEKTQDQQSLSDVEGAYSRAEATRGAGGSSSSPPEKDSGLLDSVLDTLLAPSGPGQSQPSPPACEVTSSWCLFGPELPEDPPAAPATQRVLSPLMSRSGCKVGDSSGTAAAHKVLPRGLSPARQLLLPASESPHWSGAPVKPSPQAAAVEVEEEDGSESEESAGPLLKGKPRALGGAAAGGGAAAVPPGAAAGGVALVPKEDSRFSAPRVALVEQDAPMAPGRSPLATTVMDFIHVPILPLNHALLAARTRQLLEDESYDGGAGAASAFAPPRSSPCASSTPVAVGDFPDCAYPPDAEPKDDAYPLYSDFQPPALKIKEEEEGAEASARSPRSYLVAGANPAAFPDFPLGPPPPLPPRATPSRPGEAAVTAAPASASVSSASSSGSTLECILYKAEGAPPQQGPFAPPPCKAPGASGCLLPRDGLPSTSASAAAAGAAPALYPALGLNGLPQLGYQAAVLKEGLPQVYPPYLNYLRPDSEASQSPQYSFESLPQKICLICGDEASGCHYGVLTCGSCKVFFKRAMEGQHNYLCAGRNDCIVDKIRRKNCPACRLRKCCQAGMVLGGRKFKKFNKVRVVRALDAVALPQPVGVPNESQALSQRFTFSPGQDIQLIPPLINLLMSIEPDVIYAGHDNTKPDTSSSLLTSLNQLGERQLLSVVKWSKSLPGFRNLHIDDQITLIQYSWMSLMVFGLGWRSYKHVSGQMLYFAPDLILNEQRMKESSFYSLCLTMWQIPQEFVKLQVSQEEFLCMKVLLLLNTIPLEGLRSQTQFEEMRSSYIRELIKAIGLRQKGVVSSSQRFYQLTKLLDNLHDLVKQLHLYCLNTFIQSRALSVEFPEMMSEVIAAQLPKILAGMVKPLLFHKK
Summary of the method: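 Beta-lactamase reporter read-out: after 16 hr compound treatment at 37C and a further 2 hr at room temperature with LiveBLAzer B/G FRET substrate, fluorescence was measured in PR-UAS-bla HEK 293T cells grown in 2% charcoal-stripped serum.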

[10] = biological target: Progesterone receptor (Homo sapiens) (UniProt P06401); test: qHTS assay to identify small molecule antagonists of the progesterone receptor (PR) signaling pathway (AID 1346795; active = well fitted inhibition curve with a large enough effect in the signal ratio in the repeat runs, not every such curve was filed as active; the % refers to the signal ratio)
Summary of the method: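 Read-out is fluorescence from the LiveBLAzer B/G FRET substrate, cleaved by a UAS-controlled beta-lactamase in PR-UAS-bla HEK293T cells after 16 hr exposure to compound plus 1 nM promegestone (final), followed by 2 hr at room temperature.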

[11] = qHTS assay to identify small molecule antagonists of the progesterone receptor (PR) signaling pathway - cell viability counter screen (AID 1346798);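 note: HEK293T PR-UAS-bla cells stimulated with the agonist R5020; series mostly up to about 92 µM; nearly all actives have a fitted effect of over 50% in size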
Summary of the method: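 HEK293T PR-UAS-bla, 2% charcoal-stripped FBS; 4 hr pre-plate; cpd + R5020, 16 h 37C; LiveBLAzer read first; then CellTiter-Glo 30 min RT, luminescence.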

[12] = qHTS assay to identify small molecule agonists of the progesterone receptor (PR) signaling pathway - cell viability counter screen (AID 1346799; calls by dose curve; note: nearly all actives have a fitted effect of over 45% in size)
Summary of the method: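 Luminescence from CellTiter-Glo, added after the beta-lactamase FRET read in the same wells, gave cytotoxicity in PR-UAS-bla HEK293T cells treated with compounds for 16 hr at 37C.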

[13] = qHTS assay to identify small molecule antagonists of the TGF-beta/Smad signaling pathway - cell viability counter screen (AID 1346824); note: nearly all actives have a fitted effect of over 50% in size
Summary of the method: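 Cytotoxicity counter-screen run in the same wells as the beta-lactamase Smad reporter read: CellTiter-Glo luminescence after 30 min at room temperature. HEK 293T SBE-bla cells had 5 hr compound exposure at 37 C with TGF-beta1 (0.25 ng/mL stock).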

[14] = qHTS assay to identify small molecule agonists of the TGF-beta/Smad signaling pathway - cell viability counter screen (AID 1346829); note: top concentration of the series differs between compounds; nearly all actives have a fitted effect of over 45% in size
Summary of the method: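 Cytotoxicity counter screen: CellTiter-Glo luminescence (30 min, room temperature) measured in the SBE-bla HEK 293T reporter wells after 5 hr compound treatment at 37 C and the 2 hr substrate step.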

[15] = qHTS assay to identify small molecule agonists of the TGF-beta/Smad signaling pathway (AID 1346859; active = well fitted activation curve with a large enough effect in the signal ratio in the repeat runs, not every such curve was filed as active; the % refers to the signal ratio; note: series mostly up to about 77 µM)
Summary of the method: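 SBE-bla HEK 293T, 4,000 cells/well, plated o/n; cpd in DMSO, 5 hr, 37 C/5% CO2; B/G FRET substrate 2 hr RT; ex 405, em 460/530 nm.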

[16] = biological target: Thyrotropin-releasing hormone receptor (Homo sapiens) (UniProt P34981); test: qHTS assay to identify small molecule antagonists of the thyrotropin-releasing hormone receptor (TRHR) signaling pathway (AID 1346877; active = well fitted inhibition curve with a large enough effect in the repeat runs, not every such curve was filed as active; note: series mostly up to about 51 µM)
Thyrotropin-releasing hormone receptor (Homo sapiens), sequence (P34981 whole entry, looked up): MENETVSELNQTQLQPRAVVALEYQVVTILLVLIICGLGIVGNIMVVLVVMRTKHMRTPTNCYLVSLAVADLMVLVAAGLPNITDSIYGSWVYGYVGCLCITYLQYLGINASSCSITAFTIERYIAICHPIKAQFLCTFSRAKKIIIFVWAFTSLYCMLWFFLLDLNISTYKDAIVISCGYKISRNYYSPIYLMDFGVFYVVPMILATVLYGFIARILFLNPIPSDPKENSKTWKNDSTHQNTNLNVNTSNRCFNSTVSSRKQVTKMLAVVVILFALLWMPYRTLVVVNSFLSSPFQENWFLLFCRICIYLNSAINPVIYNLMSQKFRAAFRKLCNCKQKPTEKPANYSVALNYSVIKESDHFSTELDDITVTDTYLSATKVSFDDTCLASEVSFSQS
Summary of the method: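 Intracellular calcium fluorescence, read kinetically every second over 3 min, reports TRH-evoked signalling in HEK293 cells carrying TRHR. Test compounds were added 5 min ahead of a 1 nM TRH challenge.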

[17] = biological target: Estrogen receptor (Homo sapiens) (UniProt P03372); test: qHTS assay to identify small molecule agonists of the estrogen receptor alpha (ER-alpha) signaling pathway in the presence of an antagonist (AID 1259383; calls by dose curve; note: top concentration of the series differs between compounds; nearly all actives have a fitted effect of over 15% in size)
Estrogen receptor (Homo sapiens), sequence (P03372 whole entry, looked up): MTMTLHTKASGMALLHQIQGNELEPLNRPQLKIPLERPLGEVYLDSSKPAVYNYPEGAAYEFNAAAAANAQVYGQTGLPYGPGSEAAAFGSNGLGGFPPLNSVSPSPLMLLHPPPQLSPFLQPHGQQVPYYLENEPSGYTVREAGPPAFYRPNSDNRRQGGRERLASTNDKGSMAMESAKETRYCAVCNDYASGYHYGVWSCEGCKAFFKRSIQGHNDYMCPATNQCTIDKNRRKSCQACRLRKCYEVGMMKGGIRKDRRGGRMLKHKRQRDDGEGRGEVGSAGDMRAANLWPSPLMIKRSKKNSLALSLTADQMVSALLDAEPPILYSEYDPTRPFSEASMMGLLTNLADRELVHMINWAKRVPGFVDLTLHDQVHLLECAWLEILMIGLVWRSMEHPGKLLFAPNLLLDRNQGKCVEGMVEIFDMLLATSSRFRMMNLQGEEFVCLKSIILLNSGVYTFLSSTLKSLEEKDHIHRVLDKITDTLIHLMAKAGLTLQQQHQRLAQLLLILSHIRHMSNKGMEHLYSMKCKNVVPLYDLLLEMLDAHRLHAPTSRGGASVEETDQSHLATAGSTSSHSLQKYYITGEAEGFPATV
Summary of the method: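 VM7Luc4E2, endog. ER-alpha + 4×ERE-luc; charcoal-stripped FBS, phenol red-free, 5 d; 24hr plating; +10.0nM ICI-182,780 (final); cpds 15 conc, 22hr, 37C/5% CO2; ONE-Glo luminescence.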

[18] = qHTS assay to identify small molecule agonists or antagonists of the thyroid stimulating hormone receptor (TSHR) signaling pathway - wild type cell line counter screen (AID 1259384; calls by dose curve)
Summary of the method: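 Counter screen in untransfected Hek293: compounds (15-point titration, triplicate) plus phosphodiesterase inhibitor Ro20-1724 added after 18 h plating; 30 min RT. Intracellular cAMP via competitive d2/cryptate immunoassay, 1 h incubation.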

[19] = biological target: Thyrotropin receptor (Homo sapiens) (UniProt P16473); test: qHTS assay to identify small molecule antagonists of the thyroid stimulating hormone receptor (TSHR) signaling pathway (AID 1259385; calls by dose curve; note: nearly all actives have a fitted effect of over 20% in size)
Thyrotropin receptor (Homo sapiens), sequence (P16473 whole entry, looked up): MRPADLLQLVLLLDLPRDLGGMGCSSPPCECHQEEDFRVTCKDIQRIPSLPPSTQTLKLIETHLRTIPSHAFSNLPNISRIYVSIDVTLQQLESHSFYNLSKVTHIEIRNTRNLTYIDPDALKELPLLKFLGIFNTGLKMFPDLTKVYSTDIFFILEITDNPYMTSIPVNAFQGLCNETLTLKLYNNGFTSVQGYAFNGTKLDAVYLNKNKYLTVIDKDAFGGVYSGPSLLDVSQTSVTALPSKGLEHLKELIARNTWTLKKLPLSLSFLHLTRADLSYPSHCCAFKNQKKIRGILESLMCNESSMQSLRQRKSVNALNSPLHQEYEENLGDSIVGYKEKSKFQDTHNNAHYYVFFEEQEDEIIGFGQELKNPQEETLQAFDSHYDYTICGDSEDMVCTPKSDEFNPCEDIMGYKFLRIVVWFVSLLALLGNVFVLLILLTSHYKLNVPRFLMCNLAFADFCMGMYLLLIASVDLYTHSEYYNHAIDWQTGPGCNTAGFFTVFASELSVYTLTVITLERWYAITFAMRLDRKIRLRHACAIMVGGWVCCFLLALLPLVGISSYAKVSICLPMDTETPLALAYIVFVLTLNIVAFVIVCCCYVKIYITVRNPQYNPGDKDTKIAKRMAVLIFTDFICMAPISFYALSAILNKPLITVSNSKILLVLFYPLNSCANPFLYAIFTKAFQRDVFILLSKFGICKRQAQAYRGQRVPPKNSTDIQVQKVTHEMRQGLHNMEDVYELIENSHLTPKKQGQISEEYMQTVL
Summary of the method: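 Antagonist mode: compound-treated TSHR-expressing HEK293 cells were stimulated with 1.5 ng/mL TSH (final) in presence of Ro20-1724 for 30 min at RT. HTRF cAMP detection after 1 h; each compound tested at 15 concentrations, triplicate.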

[20] = biological target: Thyrotropin-releasing hormone receptor (Homo sapiens) (UniProt P34981); test: qHTS assay to identify small molecule agonists of the thyrotropin-releasing hormone receptor (TRHR) signaling pathway (AID 1346891; calls by dose curve; note: series mostly up to about 58 µM)
Summary of the method: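 Intracellular calcium rise, read as fluorescence every second for 3 min, served as the agonist signal in dye-loaded HEK293 cells expressing TRHR; each compound ran at 15 concentrations in triplicate.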

Measured: Potency

Cc1cc(S(=O)(=O)O)c(N)cc1Cl
not listed: [17] | [18] | [19] | [20]
inactive: all other assays above

Cc1c[nH]c(=S)[nH]c1=O
not listed: [6] | [10] | [16] | [18] | [19] | [20]
inactive: all other assays above

CCCS(=O)c1ccc2nc(NC(=O)OC)[nH]c2c1 (stereo not given)
not listed: [10] | [17]
inactive: all other assays above

FC(F)(F)c1ccccc1
not listed: [6] | [9] | [11] | [20]
inactive: all other assays above

Cc1onc(-c2ccccc2)c1C(=O)Cl
not listed: [6] | [17]
inactive: all other assays above

Cn1cnc2c(F)c(Nc3ccc(Br)cc3Cl)c(C(=O)NOCCO)cc21
not listed: [7] | [12] | [16] | [17] | [18] | [19] | [20]
inactive: all other assays above

CC(C)(C)C1CCCCC1=O (stereo not given)
not listed: [6] | [13] | [18] | [19]
inactive: all other assays above

CC1(O)CSC(C)(O)CS1 (stereo not given)
not listed: [11] | [12] | [18] | [19] | [20]
inactive: all other assays above

Oc1ccccc1C=NCc1ccccc1
not listed: [5] | [6] | [8] | [9] | [17] | [20]
inactive: all other assays above

CC(=O)OC1C2(C)CCC(C2)C1(C)C (stereo not given)
not listed: [6] | [10] | [17]
inactive: all other assays above

CCOC(=O)C(Br)c1ccccc1 (stereo not given)
not listed: [5] | [6] | [9] | [10] | [16] | [17] | [20]
inactive: all other assays above

CCCC(CCC)(C(=O)OCC)C(=O)OCC
not listed: [5] | [7] | [10] | [11] | [13] | [20]
inactive: all other assays above

FC(F)(F)C(F)(F)C(F)(F)C(F)(F)C(F)(F)C(F)(F)C(F)(F)C(F)(F)Br
not listed: [6] | [10] | [17]
inactive: all other assays above

CC1(C)S[C@@H]2[C@H](NC(=O)C(C(=O)O)c3ccccc3)C(=O)N2[C@H]1C(=O)O (stereo not given in full)
not listed: [6] | [17] | [18] | [19] | [20]
inactive: all other assays above

Oc1ccccc1F
not listed: [6] | [7] | [11] | [17]
inactive: all other assays above

CC(C)NCC(O)COc1ccc(CCOCC2CC2)cc1 (stereo not given)
not listed: [6] | [7] | [16] | [17] | [18] | [19] | [20]
inactive: all other assays above

Reference: PubChem BioAssay (Tox21)
